High-throughput results (PubChem BioAssay)
Most compounds without a hit are left out; they make up all but 3.7% or so of the library.
CHT inh: inhibitors of human choline transporter CHT | High affinity choline transporter 1 (Homo sapiens), Q9GZV3 | CHT-expressing cells, membrane potential dye, choline response; active compounds read low | B-score at 10 µM | 310,000 tested, 0.86% active;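 active = B-score over 3 SD under the library average, and starting fluorescence ratio not unusually high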;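 note: choline stimulus applied at its EC90 after an EC20 pre-addition; B-score computed on integrated fluorescence ratio after choline addition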
ANO1 block: TMEM16A chloride channel inhibitors, primary screen, cell-based, HTS. Anoctamin-1 (Mus musculus), Q8BHY3. HEK293 TMEM16A/YFP iodide influx fluorescence, ionomycin. normalized B-score (activity score, 25-100; higher = stronger inhibition) at 10 µM. 310,000 tested, 1.2% active;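 active = ratio plate-corrected score three or more library SD toward inhibition, starting fluorescence score within five deviations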;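 note: score derived from kinetic fluorescence span divided by baseline fluorescence per well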
GPR7 antagonist: GPR7 receptor antagonists, primary screen, cell-based, fluorescence, single concentration; Neuropeptides B/W receptor type 1 (Homo sapiens), P48145; GPR7-expressing cells, fluorescence antagonist assay; inhibition, % at 4.4 µM; 290,000 tested, 1.1% active; AID 1861, 2009; in the data active = inhibition above about 16%, passing the limit was not always enough;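 note: cells stimulated with the agonist NPW; 0% = agonist with vehicle and 100% = vehicle without agonist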
Target sequence (P48145 whole entry, looked up): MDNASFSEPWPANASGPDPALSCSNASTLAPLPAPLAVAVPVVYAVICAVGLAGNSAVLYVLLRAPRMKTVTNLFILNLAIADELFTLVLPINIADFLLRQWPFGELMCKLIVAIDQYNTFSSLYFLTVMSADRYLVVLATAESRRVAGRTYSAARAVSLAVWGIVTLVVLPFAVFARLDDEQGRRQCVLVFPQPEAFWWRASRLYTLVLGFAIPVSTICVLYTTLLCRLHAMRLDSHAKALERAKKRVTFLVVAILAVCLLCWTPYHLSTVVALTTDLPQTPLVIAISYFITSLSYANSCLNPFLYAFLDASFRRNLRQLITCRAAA
TMEM16A act: TMEM16A chloride channel activators or potentiators, primary screen, cell-based, HTS | B-score at 10 µM | Anoctamin-1 (Mus musculus), Q8BHY3 | HEK293 TMEM16A/YFP-H148Q/I152L, iodide quench fluorescence; active compounds read low | 340,000 tested, 0.3% active;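 active = fluorescence-ratio B-score plate-corrected deviation score at least 3 library SD below zero, with starting fluorescence score within 5 deviations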;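 note: channel opened by trigger with iodide after compound preincubation; score built on the fluorescence ratio of max minus min over baseline; more negative score means more quench and so TMEM16A activation or potentiation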
CHT PAM: CHT positive allosteric modulators, primary screen, cell-based, membrane potential dye, choline EC20; CHT-expressing cells; active compounds read high; LV-AA mutant CHT in HEK293 cells; AID 488977, 2010; B-score at 10 µM; High affinity choline transporter 1 (Homo sapiens), Q9GZV3; 310,000 tested, 0.49% active;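 active = initial fluorescence not abnormally high and integrated response B-score, plate-corrected, over 3 SD above library mean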
Kir21 block: inhibitors of mouse Kir2.1 inward-rectifier potassium channel; B-score at 10 µM; Inward rectifier potassium channel 2 (Mus musculus), P35561; 310,000 tested, 0.85% active; HEK293-Kir2.1, FluxOR thallium flux fluorescence; active compounds read low;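 active = fluorescence ratio B-score at or below minus 3 SD of library scores, with starting-brightness B-score within 2 SD, cut at about -4.2 in these data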;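 note: channel flux triggered by added potassium and thallium sulfate stimulus; B-score of peak minus minimum fluorescence over baseline after thallium stimulus; more negative B-score means stronger Kir2.1 block with less thallium influx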
CHT inh conf: CHT inhibitors, confirmation, cell-based, membrane potential dye, duplicate | CHT-expressing cells, choline membrane potential dye; LV-to-AA substituted CHT, HEK293 cells | 2,400 tested, 70% active | AID 493221, 2011 | shares compounds with CHT inh | CHT activity remaining % of control (active compounds read low), % at 10 µM;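 active = choline transporter activity left, mean of duplicates at 10 µM, below buffer-only control mean minus 3 SD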;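 note: depolarization triggered by choline at its EC90 following an EC20 pre-addition; 0% = hemicholinium-3 full block and 100% = buffer-only control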
HEK293 MPD ctr: membrane potential effects in parental HEK293, counter-screen for CHT inhibitor project, cell-based, membrane potential dye | choline response; active = decrease or increase beyond buffer ±3SD | membrane potential ratio readout (active if shifted either direction beyond buffer ±3SD; no single direction) at 10 µM | shares compounds with CHT inh | 2,400 tested, 4% active;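 note: parental cells lack the transporter so any hit is non-specific; ratio is peak minus trough fluorescence over baseline after EC90 choline challenge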
* marks the source's active call; other numbers are inactive results; i = inactive; x = no result given.

SMILES	CHT inh	ANO1 block	GPR7 antagonist	TMEM16A act	CHT PAM	Kir21 block	CHT inh conf	HEK293 MPD ctr
CC1(C)CCCN(C(=O)c2ccc3c(c2NCCO)C(=O)c2ccccc2C3=O)C1	-7.2*	i	-12	i	i	0.04	42%*	2.6*
CS(=O)(=O)N1CCc2cc(S(=O)(=O)N3CCCCC3)ccc21	-7.5*	i	-1	i	i	-0.63	i	i
COc1cc(OC)c2c(-c3ccccc3)cc(=O)oc2c1C(CCN1CCCCC1)c1ccc(N(C)C)cc1 (stereo not given)	-5.9*	i	x	i	i	-3.6	29%*	i
CCCCn1c(N)c(N(CC(C)C)C(=O)C2=NN(c3ccccc3)C(=O)CC2)c(=O)[nH]c1=O	x	x	x	i	x	x	x	x
CC1C=Cc2ccccc2N1C(=O)c1ccccc1 (stereo not given)	i	i	-3	i	i	-2.9	x	x
Cc1onc(-c2ccccc2)c1C(=O)NNC(=S)NC(=O)c1ccc(Br)cc1	-6.2*	100*	-8	i	i	1.8	55%*	i
CCO[C@@H]1OC(C(=O)O)=C[C@H](c2coc3ccccc3c2=O)[C@H]1CCCO	i	i	-23	i	i	-0.66	x	x
COc1ccc(NC(=O)C2=Cc3ccccc3OC2)cc1	i	i	1	i	i	-0.71	x	x
CCOC(=O)c1sc(NC(=O)c2ccccc2)cc1C	i	i	-16	i	i	2.4	x	x
Cc1cc(C)c2c(c1)/C(=c1/sc3n(c1=O)CN(c1ccccc1)CN=3)C(=O)N2	i	i	-3	i	i	-1.1	x	x
CCCCCC(=O)c1ccc(O)cc1O	-6.1*	i	-7	i	i	0.81	55%*	i
O=C(Nc1ccccc1C(=O)O)c1cc(S(=O)(=O)Nc2ccccc2)ccc1Cl	i	i	-12	i	i	-0.71	x	x
CC(/C=N/NC(=O)c1cc(-c2ccncc2)nc2ccccc12)=C\c1ccco1	-7.5*	i	4	i	i	-1.7	40%*	i
COc1ccc(NC(=O)NC2CCCCC2C)cc1 (stereo not given)	i	i	-7	i	i	-0.08	x	x
COc1ccccc1-c1coc2cc(O)cc(O)c2c1=O	-5.9*	i	-19	i	i	2.2	65%*	i
CCCn1nc2cc(C(=O)NCc3ccc(C)cc3)ccc2c1OCC	-5.6*	i	-7	i	i	-0.47	56%*	i
COc1cc(/C=C2\SC(=S)N(NC(=O)c3ccncc3)C2=O)ccc1O	-9.8*	i	-7	i	i	-2	-0.4%*	-8.5*
OCCn1nc(-c2ccccc2)cc1-c1ccccc1	-9.3*	i	-4	i	i	1.8	26%*	i
CCOC(=O)c1[nH]c(C=O)c(C(=O)OCC)c1C	-5.2*	i	-1	i	i	0.89	69%*	i
CC1CCN(S(=O)(=O)c2ccc3c(c2)N(CC(=O)NCCN2C(C)CCCC2C)C(=O)CS3)CC1 (stereo not given)	-10*	i	-1	i	i	-1.6	17%*	i
Cn1c(CN2CCCCC2)nc2cc(NC(=O)c3ccccc3Cl)ccc21	-7.5*	i	8	i	i	0.87	40%*	i
CC(C)Nc1nc(Cl)nc(N(C#N)CN2C(=O)c3ccccc3C2=O)n1	-6.9*	i	-10	i	i	-5.2*	40%*	i
COc1ccc(/C=C/C(=O)NC2CCCCCCC2)cc1S(=O)(=O)N1CCOCC1	-7.6*	i	-5	i	i	0	20%*	i
Cc1ccc2c(CC(=O)N3CCN(c4ccccc4)CC3)coc2c1	i	i	15	i	i	-1.9	x	x
COc1cccc(C2/C(=C(\O)c3ccc4c(c3)OCCO4)C(=O)C(=O)N2c2nnc(C)s2)c1 (stereo not given)	-5.7*	i	-8	i	i	-1	i	i
SMILES	CHT inh	ANO1 block	GPR7 antagonist	TMEM16A act	CHT PAM	Kir21 block	CHT inh conf	HEK293 MPD ctr
O=C1C(=O)N(CCc2c[nH]c3ccccc23)C(c2cccnc2)/C1=C(/O)c1ccccc1 (stereo not given)	-6.3*	i	4	x	i	0.18	i	i
COc1cccc(CN2CCCC(C(=O)Nc3ccc(-c4cscn4)cc3)C2)c1 (stereo not given)	i	i	1	i	i	-1.2	x	x
O=C(NC1CCCCC1)C(c1ccc2ncccc2c1)N(Cc1ccccc1)C(=O)c1ccc2c(c1)OCCO2 (stereo not given)	-6.7*	i	0	i	i	-0.69	47%*	i
O=C(Nc1ccccc1Br)C1CCCN1S(=O)(=O)c1cccc2nsnc12 (stereo not given)	-7.9*	i	-8	i	i	0.01	23%*	i
CCOC(=O)c1sc(NC(=O)CSc2nc3c(c(=O)n2-c2ccc(C)cc2)SCC3)c(C(=O)OCC)c1C	-7*	i	4	i	i	-0.68	69%*	i
Nc1ccc(O)c2c1C(=O)c1ccccc1C2=O	i	i	-2	i	i	-0.54	x	x
O=C(Oc1cccccc1=O)c1ccccc1	-6.9*	i	7	i	i	0.99	i	i
CCCOc1nc(C)cc(COC)c1C(N)=O	i	i	-7	i	i	0.89	x	x
CCS(=O)(=O)N1CCN(c2ccc([N+](=O)[O-])c(NC(C)c3ccccc3)c2)CC1 (stereo not given)	i	i	-5	i	i	-1.6	x	x
c1ccc(CCNCCOc2ccccc2)cc1	i	i	5	i	i	-1.1	x	x
CCOC(=O)c1nc(S(C)(=O)=O)ncc1Cl	-6.3*	i	-7	i	i	-1.8	47%*	i
